We go through 35 targets from the supplement of paper PMC11006884.

The full data set covers some 6,500 targets. This sample favours those with a hit. About 2% of all pairs of compound and target were hits. A number with no mark means an inactive call.

Compound in this assay: COC(=O)C#Cc1ccccc1 [methyl 3-phenylpropiolate]
Put plainly: log2 ratio of iodoacetamide-alkyne labeling of the cysteine site, DMSO over compound (competition); higher = stronger covalent engagement of the cysteine by the compound, active = 1 or more. The following applies: 500 µM; treatment time 1 h; system: HEK293T cell lysate. Summed up: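 The log2 competition ratio per cysteine is defined as mean reporter intensity in control channels over mean reporter intensity in compound channels. Lysate from HEK293T cells (2 mg/mL) received electrophile (500 µM) or vehicle for 1 h at ambient temperature, followed by iodoacetamide alkyne for 1 h. Samples were clicked to sCIP-TMT reagents, pooled, trypsin-digested overnight at 37 °C, streptavidin-enriched, acid-eluted and run on Orbitrap Eclipse LC-MS/MS with FAIMS, with quantification in FragPipe. Three replicates with duplicate channels were used, and any cysteine quantified in only one replicate was excluded.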

As to ZNF746 C425 (UniProt Q6NUN9), the “log2 ratio of iodoacetamide-alkyne labeling” value (shortened to “log2 ratio”) was 0.385.

As to UniProt Q9BPX6_C83, the “log2 ratio” value was 0.582. To NCAPG C202 (UniProt Q9BPX3) belongs 0.0426; to TRMT2A C463 (UniProt Q8IZ69), 1.1 (active).

Regarding ARL6IP6 C48 (UniProt Q8N6S5), the “log2 ratio” value was 0.392. To PBK C112 (UniProt Q96KB5) belongs 0.35; to CEP135 C316 (UniProt Q66GS9), 0.0231. For GSTCD C335 (UniProt Q8NEC7), the “log2 ratio” value was 0.19.

With BEND3 C95 (UniProt Q5T5X7), the “log2 ratio” value was 1.11 (active). To ACD C406 (UniProt Q96AP0) belongs 0.713; to UniProt Q7Z4H7_C885, 0.286.

Turning to CCAR1 C579 (UniProt Q8IX12), the “log2 ratio” value is 0.0854. The figure for DHX30 C461 (UniProt Q7L2E3) is 0.193. To FLAD1 C499 (UniProt Q8NFF5) belongs 1.06 (active). For UBR1 C1603 (UniProt Q8IWV7), the “log2 ratio” value is 0.433. To IRF2BP1 C363 (UniProt Q8IU81) belongs 0.0738. Regarding GPKOW C394 (UniProt Q92917), the “log2 ratio” value is -0.0148. To NSD1 C1689 (UniProt Q96L73) belongs 0.216; to PHF6 C28 (UniProt Q8IWS0), 0.287.

Consider FAF2 C194 (UniProt Q96CS3), for which the “log2 ratio” value was 0.689. On to UniProt Q8WUQ7_C699, for which the “log2 ratio” value was 0.0859. In the case of SLFN11 C6 (UniProt Q7Z7L1), the “log2 ratio” value is 0.329.

As for TMCO6 C57 (UniProt Q96DC7), the “log2 ratio” value is 0.394.

As for LPP C468 (UniProt Q93052), the “log2 ratio” value was 0.118. On to HSDL2 C11 (UniProt Q6YN16), for which the “log2 ratio” value is 0.0294. To PHIP C612 (UniProt Q8WWQ0) belongs -0.25; to FIGNL1 C200 (UniProt Q6PIW4), 1.08 (active).

Turning to ZFR C974 (UniProt Q96KR1), the “log2 ratio” value was 0.302. The figure for ZFYVE16 C292 (UniProt Q7Z3T8) is 0.185; for MYBBP1A C968 (UniProt Q9BQG0) it is 0.274; for UniProt Q96HE7_C241 it is 0.0793.

On to NEK9 C25 (UniProt Q8TD19), for which the “log2 ratio” value was 1.21 (active). Consider NIPBL C1795 (UniProt Q6KC79), for which the “log2 ratio” value was -0.189. On to DDX54 C73 (UniProt Q8TDD1), for which the “log2 ratio” value is 0.301. Take WDFY2 C290 (UniProt Q96P53): the “log2 ratio” value was -0.231.
